SMILES strings stand for the structures. Values joined by “and” are separate entries in the source; they are usually repeats but may differ in a detail not shown here. Equal entries are not always repeated. This is part of a sample that, as a whole, favours compounds with a hit. Of some 83,000 tested, about 20% had one in any assay.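 The test compound was applied at a single concentration to cells in 96-well plates for 48 hours, and percent growth was recorded.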 Unmarked numbers belong to inactive results. Active and inactive are the calls of the source. Rule for the calls: active = growth percent below 10; inactive = the rest.

This assay concerns MDA-MB-468 breast. Kind of assay: NCI-60 one-dose screen, 48 h (100 = growth as untreated, 0 = no growth, -100 = all killed). The conditions noted are these: 10 µM unless noted.
Turning to `CCN(CC)CCn1c2ccc(OC)cc2c2sc3cc(O)ccc3c(=O)c21`, the growth is 60.3%.

Turning to `CCOc1nc(-c2ccccc2)cc2c(O)c(C(=O)n3nc(C)cc3C)[nH]c(=O)c12`, the growth was 99.1%.

Take `COc1cccc(-c2nc3sccn3c2-c2ccnc(NCCN3CCCNS3(=O)=O)n2)c1`: the growth is 102%.

For `Cc1cc(N=Nc2ccc(C)c(N=Nc3cc(C)c(N)cc3N)c2)c(N)cc1N`, the growth is 96.7% and 60.3%.

Consider `CC(/C=C1\SC(=S)N(CC(=O)NC(Cc2c[nH]c3ccccc23)C(=O)O)C1=O)=C\c1ccccc1` (stereo not given), for which the growth is 95.1%.

For the compound `CCN1C(=O)/C(=C/C=C/N(C)c2ccccc2)SC1=S`, the growth was 89.1%.

Regarding `O=C(O)c1ccc(=O)[nH]n1`, the growth is 123%.

As for `O=C(N/N=C/c1ccccc1O)Nc1nn[nH]n1`, the growth was 97.6%.

Regarding `COc1ccc(-c2nn(-c3ccc(NC(=O)Nc4ccc(Cl)c(Cl)c4)cc3)cc2-c2ccncc2)cc1Cl`, the growth is -33.2% (active).

As to `CS(=O)(=O)c1ccc(C(=O)N2N=C(c3ccccc3)CC2c2ccc3c(c2)OCO3)cc1` (stereo not given), the growth was 90.1%.

Turning to `N#C/C(=C\c1ccc(Cl)cc1Cl)C(N)=O`, the growth is 96.3%.

As for `N#Cc1cc(-c2nc3ccccc3s2)c(=O)n(NS(=O)(=O)c2ccccc2)c1N`, the growth was 118%.

For the compound `O=S(=O)(O)c1cnccn1`, the growth was 105%.

As for `CC(=O)Cc1ccccn1`, the growth is 120%.

Consider `CC1SC(c2ccc(Cl)cc2)N(CCc2cccs2)C1=O` (stereo not given), for which the growth was -38.4% (active).

In the case of `CCOS(=O)(=O)c1ccc([N+](=O)[O-])cc1`, the growth was 119%.

Take `CN1CCN(c2ccc3nc(-c4[nH]ncc4Nc4ncnc5c4OCCCN5)[nH]c3c2)CC1`: the growth is -76.3% (active).

Take `COc1ccc(-c2n[nH]c(=O)c3nc(NC(=S)Nc4ccc(Oc5ccccc5)cc4)sc23)cc1`: the growth was 98%.

As to `CCCN1C(=O)N(CCC)C2C1NC(=S)N2/N=C/C=C/c1ccccc1OC` (stereo not given), the growth is 1.14% (active).

With `COc1ccc(/C=C2\COc3ccc(-c4ccccc4)cc3C2=O)cc1O`, the growth is 14.6%.

For `CCCCCN1C=C/C(=C\C(=O)N(C)c2cccc3ccccc23)c2ccccc21`, the growth was 70.9%.

With `Cc1ccc(S(=O)(=O)c2ccc3[nH]c(=O)[nH]c(=O)c3c2)cc1`, the growth is 102%.

With `C=C(C)[C@@H]1CC[C@]2(C(=O)N3CCN(C)CC3)CC[C@]3(C)[C@H](CC[C@@H]4[C@@]5(C)CC(CCCNC(C)=O)(CCCNC(C)=O)[C@H](OC(C)=O)C(C)(C)[C@@H]5CC[C@]43C)[C@@H]12`, the growth is 99.2%.

As to `CCN(CC)S(=O)(=O)c1ccc(O)c(NC(=O)c2[nH]c(C)c(C(C)=O)c2CCc2ccc(Cl)cc2)c1`, the growth is 19.8%.

As for `CCN(CC)c1ccc2nc3c4ccccc4c(=NC(=O)c4ccccc4-c4c5ccc(N(CC)CC)cc5[o+]c5cc(N(CC)CC)ccc45)cc-3oc2c1`, the growth is -59.2% (active).

As to `N#Cc1c(-c2ccc(F)cc2)nc(N=Nc2c(O)[nH]c3ccc(Cl)cc23)nc1N1CCOCC1`, the growth is 47.1%.

For `CC(C)(C)C(=O)/C=c1/[nH]c(=O)/c(=C/c2ccccc2O)s1`, the growth was 17.2%.

In the case of `Cc1ccc2nc(N)nnc2c1`, the growth was 102%.

In the case of `COc1ccccc1S(=O)(=O)Nc1ccc2c(c1)CN(C)C(=O)N2`, the growth is 21.1%.

As to `COc1ccc(OC)c(Nc2nc3nonc3nc2Nc2cccc(Br)c2)c1`, the growth is 0.0908% (active).

Turning to `CC(=O)c1ccc(NC(=O)CSc2nnc(-c3cc(-c4ccc(C)cc4)nc4ccccc34)o2)cc1`, the growth was 95.4%.

Regarding `COc1ccc(/C=C/C(=O)C(CC2CCC2)C(=O)/C=C/c2ccc(OC)c(OC)c2)cc1OC`, the growth is -22.2% (active).

With `CCOC(=O)CC(c1ccccc1)C(C#N)c1ccccc1` (stereo not given), the growth is 101%.

On to `N=c1c2cc(-c3ccccc3)oc2ncn1/N=C/c1ccc(Br)cc1`, for which the growth is 68.3%.

With `C/C(Cc1ccc(Cl)cc1)=C(\c1ccc(O)cc1)c1ccc(Cl)cc1`, the growth is 101%.

Regarding `Cc1cc(N(CCNc2ccnc3cc(Cl)ccc23)Cc2cccs2)nc(Cl)n1`, the growth was -65.2% (active).

`COc1cc(C2CC(C3C(=O)N(C)C(=O)N(C)C3=O)=NN2c2cc(Cl)cc(Cl)c2)cc(OC)c1OC` (stereo not given): the growth was 84.5%.

For the compound `Brc1ccc2[nH]cc(-c3nn4cc(-c5nccs5)nc4s3)c2c1`, the growth is 51.2%.

As for `N=C(N)c1ccc(-c2ccc(-c3ccc(Cl)cc3)o2)nc1`, the growth is -88.7% (active).

For `CCCCCCCC/C=C/CCCCCCCC1=NC(C)(C)CN1CC(C)O` (stereo not given), the growth is 46.7%.

The values are drawn from PubChem BioAssay (NCI).
